# Assay outcomes (PubChem)
# Rows were chosen to be rich in hits. Some 5.6% of all compounds tested hit in one or more screens of this group.
# PKM2 act: qHTS Assay for Activators of Human Muscle isoform 2 Pyruvate Kinase | purified PKM2, Kinase-Glo ATP luminescence, activation; response scale: 0% is enzyme alone, no compound | Potency, µM (series often up to 57.5 µM), actives largely listed as activators | 0.34% of 260,000 active | AID 1631, 2009; further: nearly all actives have a fitted effect of over 55% in size
#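 Purified hPK-M2 (>95%) run at intermediate activity with 0.1 mM ADP and 0.5 mM PEP in 50 mM imidazole pH 7.2, KCl, MgCl2; 1 h room temperature. ATP formed read by Kinase-Glo luminescence; normalized to uninhibited and no-enzyme controls.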
# Six1-Eya2 inh: qHTS Assay for Inhibitors of the Six1/Eya2 Interaction. Homeobox protein SIX1 (Homo sapiens) + Protein phosphatase EYA2 (Homo sapiens), …. AlphaScreen GST-Six1/His-Eya2 binding, biochemical; hits give low values. activity change, % (concentration not given with the values). 0.56% of 360,000 active. AID 651725, 2012; in the data active means activity change below about -65%; inconclusive means mostly about -30% to -63%
#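 AlphaScreen with GST-Six1 and His-Eya2 (5X mix: 250 nM and 500 nM), glutathione donor and nickel acceptor beads; buffer 50 mM Tris pH 8.0, 300 mM NaCl, 1 mM TCEP; 1 h at 37 C in the dark.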
# CtBP-E1A blk: qHTS Assay for Inhibitors of the CtBP/E1A Interaction | activity change, % (concentration not given with the values) | 0.49% of 340,000 active | AlphaScreen GST-E1A/His-CtBP binding, 1536-well; hits give low values | AID 651724, 2012 | CtBP / adenovirus E1A interaction (AlphaScreen); in the data active means activity change below about -65%; inconclusive means mostly about -30% to -63%
#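 Homogeneous bead-based format: GST-tagged E1A captured on glutathione donor beads, His-tagged CtBP on nickel acceptor beads; compounds precede bead addition by 2 h at 37 °C.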
# RORgamma inh: qHTS for inhibitors of ROR gamma transcriptional activity; Nuclear receptor ROR-gamma (Mus musculus), P51450; Drosophila S2 Gal4-RORgamma UAS-luciferase reporter, 20 h; Potency, µM (series often up to 53.6 µM), hits mostly inhibitors; 5.4% of 310,000 active; AID 2551, 2010; further: nearly all actives have a fitted effect of over 60% in size
# Target sequence (P51450 whole entry, looked up, the tested form may be a part): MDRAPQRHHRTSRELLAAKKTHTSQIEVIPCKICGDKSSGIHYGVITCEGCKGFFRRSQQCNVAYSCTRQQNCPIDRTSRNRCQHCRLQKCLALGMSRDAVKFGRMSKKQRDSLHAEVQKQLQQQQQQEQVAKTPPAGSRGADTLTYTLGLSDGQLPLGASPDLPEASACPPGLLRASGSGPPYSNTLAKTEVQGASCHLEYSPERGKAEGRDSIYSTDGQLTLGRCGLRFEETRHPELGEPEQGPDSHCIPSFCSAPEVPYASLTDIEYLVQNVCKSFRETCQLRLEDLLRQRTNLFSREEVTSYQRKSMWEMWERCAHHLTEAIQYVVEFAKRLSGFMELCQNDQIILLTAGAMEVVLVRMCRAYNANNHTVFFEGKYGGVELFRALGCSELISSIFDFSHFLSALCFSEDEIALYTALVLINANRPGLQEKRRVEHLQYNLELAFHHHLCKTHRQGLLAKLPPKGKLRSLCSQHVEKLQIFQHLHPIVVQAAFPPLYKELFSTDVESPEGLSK
#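 Stably transfected Drosophila Schneider cells are the test system, with ROR gamma fused to Gal4 and luciferase under UAS control; luminescence is read after 20 hr of 700 uM copper sulfate induction at ambient temperature.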
# VP16 counter: VP16 counterscreen qHTS for inhibitors of ROR gamma transcriptional activity; Drosophila S2 Gal4-VP16 UAS-luciferase, luminescence, 20 h; Potency, µM (doses to about 53.6 µM), most hits filed as inhibitors; 3.5% of 310,000 active; AID 2546, 2010;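 further: Gal4-VP16 expression switched on by copper sulfate through the metallothionein promoter; nearly all actives have a fitted effect of over 50% in size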
# A number is an active result; - = inactive; ? = inconclusive; . = not tested or not shown; [ ] = remark or other dose. Unless noted, the call rests on the fitted dose curve; in most records, active means well fitted curve in the direction sought with a large enough effect; inconclusive means small, poorly fitted or top-dose-only effect, or another doubt; inactive means no such curve, though single readings can be large; an effect the other way counts as inactive or inconclusive.
SMILES,PKM2 act,Six1-Eya2 inh,CtBP-E1A blk,RORgamma inh,VP16 counter
CCN(CC)c1ccc(C(=O)O)cc1,-,-,.,-,-
COc1cc(-c2nc3cnccn3c2Nc2ccc(C(C)C)cc2)ccc1O,-,-,-,14µM,10µM
Cc1cc(C2=NNC(=NC3CCCCC3)SC2)c(C)n1-c1c(C)n(C)n(-c2ccccc2)c1=O,-,-,.,-,-
CCOC(=O)c1c(C)oc(NC(=O)CCl)c1C(=O)OCC,-,-,.,?,?
CC(=O)Nc1ccc(S(=O)(=O)NNC(=O)C(=O)NNc2ccccn2)cc1,-,?,.,-,-
CC(C)(C)C(=O)NC(=S)NCc1ccccc1,-,-,-,7.08µM,?
COc1ccc(N2C(=O)C3C(c4ccc(C(=O)O)cc4)NC(Cc4ccccc4)(C(=O)O)C3C2=O)c([N+](=O)[O-])c1 (stereo not drawn),-,-,-,-,-
O=[N+]([O-])c1ccc(NNC(=S)Nc2ccc(F)cc2)cc1,-,-,-,?,11.2µM
Cc1cc(C)nc(S/C=C/C(=O)c2ccccc2F)n1,-,-,-,7.94µM,10µM
O=C(NNC(=S)NC1CCCCC1)c1sc2ccccc2c1Cl,-,-,-,2.8µM,13µM
COc1ccc(/C=C/C(=O)NC(=S)N2CCSCC2)cc1,-,-,-,3.55µM,12.6µM
Nc1c(-c2ccccc2)nc(Cl)nc1-c1ccccc1,-,-,-,-,-
O=C(CCCc1ccccc1)NCCS(=O)(=O)N1CCN(c2ccc(F)cc2)CC1,.,-,-,.,.
CCOC(=O)c1sc(NC(=O)Cc2ccc(C)cc2)nc1C,-,-,.,-,-
O=C(C(=O)N1CCCc2ccccc21)c1c[nH]c2ccccc12,35µM,-,-,-,-
Cc1n[nH]c(=O)c2c(NC(=O)CSc3ccc(Br)cc3)oc(C)c12,.,-,-,.,.
O=C(NNc1nc2c(F)cc(F)cc2s1)C1COc2ccccc2O1 (stereo not drawn),-,-,-,13µM,-
COc1ccc(/C=N/NC(=O)c2cccc(C(=O)N/N=C/c3ccc(OC)cc3)n2)cc1,.,-,.,-,-
CCOC(=O)CCNC(=O)N1CCCC(N(C)CCc2ccc(OC)c(OC)c2)C1 (stereo not drawn),-,-,-,-,-
CCOC(=O)N1CCC(N2CCCC(CO)(Cc3cccc(OC)c3)C2)CC1 (stereo not drawn),-,-,.,-,-
COc1ccc(/C=N/NC(=S)Nc2ccccc2[N+](=O)[O-])cc1O,-,?,-,5.6µM,3.2µM
CCCc1nnc(NC(=O)c2nc(S(=O)(=O)Cc3cccc(C)c3)ncc2Cl)s1,.,?,-,?,?
COc1ccccc1N=Nc1[nH]c2ccc(C)cc2c1O,-,-,-,-,-
CCSS(=O)(=O)c1cccc2cccnc12,-,-91,-90,22µM,?
O=c1oc2c(CN3CCOCC3)c(O)c(Cl)cc2c2c1CCCC2,-,-,-,11µM,-
SMILES,PKM2 act,Six1-Eya2 inh,CtBP-E1A blk,RORgamma inh,VP16 counter
O=C(CSc1n[nH]c(-c2ccncc2)n1)Nc1ccccc1,-,-,-,-,-
CC(C)(CC(=O)O)CC(=O)NNc1ncccc1C#N,-,-,-,-,-
O=[N+]([O-])c1cc(/C=N/NC(=S)Nc2ccccc2Cl)ccc1Cl,-,-,-,3.2µM,3.5µM
O=C(NC1CCCCC1)C(c1cccnc1)N(C(=O)CCl)c1ccc(F)cc1 (stereo not drawn),-,-,-,11.2µM,?
CC(C)NC(=S)NNc1ncnc2sc3c(c12)CC(C)(C)OC3,.,-,-,.,.
C(=C\c1ccco1)/c1nc2ccccc2[nH]1,-,-,.,-,-
CCOC(=O)c1cccc(NC(=S)NCc2ccc(C)cc2)c1,-,-,-,10µM,?
COc1cccc(NC(=O)n2ncc3c(C)cccc32)c1,.,-,-,1.58µM,2.82µM
NS(=O)(=O)c1ccc(CNC(=O)c2cc(S(=O)(=O)N3CCOCC3)c(Cl)cc2Cl)cc1,.,-,-,.,.
CC(C)(C)c1ccc(S(=O)(=O)NC(=O)C2(C)CCN2C(=O)C2CC2)cc1 (stereo not drawn),.,-,-,.,.
CCC(NC(=O)c1ccccc1NC(=O)c1ccccc1)C(=O)NNC(=O)c1cccnc1 (stereo not drawn),-,-,.,-,-
Cc1ccc(C)c(S(=O)(=O)c2c[nH]c(=S)[nH]c2=O)c1,.,-,.,-,-
COc1cc(C(=O)NCC(c2ccco2)N2CCCC2)ccc1OCc1ccc(Cl)cc1Cl (stereo not drawn),.,-,.,.,.
CCCCCC(=O)Nc1ccc(-c2nnc3n2CCCCC3)cc1,-,-,-,-,-
Cc1cn([C@H]2C[C@H](O)[C@@H](CCC(=O)NCCc3cnc[nH]3)O2)c(=O)[nH]c1=O,.,-,-,.,.
CCCOC(=S)NC(=O)c1sc2ccccc2c1Cl,-,-,-,-,-
O=C(CCCC(=O)N1CCN(c2ccccc2F)CC1)N1CCN(c2ccccc2F)CC1,-,-,-,-,-
O=C(NNC(=O)c1cc(-c2ccccc2)nc2ccccc12)Nc1cccc(Cl)c1,-,-,-,-,-
CCCn1nc(C(=O)NNC(=O)CSC(C)C(=O)Nc2cc(C)on2)c2ccccc2c1=O (stereo not drawn),-,-,-,-,-
CCC(=O)N(NC1=NS(=O)(=O)c2ccccc21)S(=O)(=O)c1ccc(C)cc1,-,-,-,-,-
CCCCCC(=O)Nc1nnc(CCc2ccccc2)s1,-,-,-,13µM,?
O=S(=O)(O)c1cc(Cl)cc(N=Nc2ccc(O)cc2O)c1O,.,-91.7,-89.6,.,.
COc1ccc(CN2C(=O)c3cccnc3C2=O)cc1S(=O)(=O)N1CCOc2ccc(C)cc21,.,-,.,-,-
CNC(=S)N/N=C/c1ccc(C(C)C)cc1,.,-,-,.,.
NNc1nc(Nc2ccccc2)nc(N2CCCCC2)n1,-,-,-,5µM,7.1µM
CCCCn1cnc2c(oc3nc4c(cc32)CCCC4)c1=O,-,-,.,10µM,?
Cc1ccc(NC(=S)NCc2ccc3c(c2)OCO3)c(C)c1,-,-,-,?,-[0.365 µM]
Cc1sc2ncnc(NCC3COc4ccccc4O3)c2c1C (stereo not drawn),-,-,-,?,1µM
O=C1CCc2cc(S(=O)(=O)NC(Cc3ccccc3)C(=O)NCC3CCCO3)ccc2N1 (stereo not drawn),-,-,-,7.9µM,-
